Where “and” joins values, the source holds several entries; their conditions need not be identical. Equal entries are not always repeated. Among all 300,000 compounds or so, about 37,000 (12%) were called active. What follows is part of a selection rich in actives, with near analogues and random picks from the rest. Values without a mark were called inactive. No stated cut-off is given here; in the data, active means max response mostly above about 13% (no sharp cut-off); inactive means mostly below about 14%.
Experiment: Cycloheximide Counterscreen for Small Molecule Inhibitors of Shiga Toxin; further: read at 38.3 µM for the half of the compounds with a filed dose; 0% is about no effect
Conditions: cell reporter, cycloheximide protein synthesis inhibition counterscreen; stronger effect = higher value
Compound `COc1ccc(C(C(=O)NC2CCCC2)N(CCCO)C(=O)Cn2nnc(-c3ccc(C)o3)n2)cc1` (stereo not drawn) has a max response of -4.49%. With `CC(C)(C)c1ccc(SCCc2ccncc2)cc1` the max response was 12.3% (active). For `COc1ccc(C(=O)Oc2cc(/C=N/NS(=O)(=O)c3ccc(C)cc3)ccc2OC)cc1`, the max response was 1.6%. For `Cc1ccc(-c2cc(=O)c3ccc(F)cc3[nH]2)cc1`, the max response was 6.8% (active). With `Cc1ccc(NC(=O)NC(=O)CSc2nnc(-c3ccc(OC(F)F)cc3)n2N)c(C)c1` the max response was 11.8%. For `Cc1cccc(-n2cc(CN3CCN(C(=O)c4ncn[nH]4)CC3)c(-c3cccc(F)c3)n2)c1`, the max response was 20.6% (active). Work on `O=Cc1c(Nc2ccccc2Cl)nc2ccccn2c1=O` yielded a max response of -2.35%. With `CCOc1ccc(C2/C(=C(/O)c3ccc4c(c3)CC(C)O4)C(=O)C(=O)N2CCCn2ccnc2)cc1` (stereo not drawn) the max response was 0.806%. Work on `O=C(NCCCN1CCOCC1)c1cc(-c2cccc(O)c2)on1` yielded a max response of 2.22%. For `Cc1ccc(C(=O)CSc2ccccc2C(=O)O)cc1`, the max response was 20.8% (active). `Cc1ccc2nc(Nc3ccccc3O)nc(-c3ccccc3)c2c1` gave a max response of 0.615%. `Cc1ccccc1N1CCN(C2CCCN(C(=O)c3ocnc3C)C2)CC1` (stereo not drawn) showed a max response of 1.48%. `Cc1ccc(S(=O)(=O)NCC(=O)N2CCOCCOCCOCCOCC2)cc1` gave a max response of -3.49%. For `Cc1cccc(NC(=O)c2nc(S(=O)(=O)Cc3ccccc3)ncc2Cl)c1`, the max response was 29% (active). In the case of `COCCn1c(=S)[nH]c2cc(C(=O)NCCc3ccc(OC)c(OC)c3)ccc2c1=O`, the max response is reported as -1.71%. Compound `CC1(C)C(C=C(Cl)Cl)C1C(=O)NC(O)C(=O)c1ccccc1` (stereo not drawn) has a max response of -3.63%. For `CCOc1ccc(-n2c(SCC(=O)OC)nc3sc4c(c3c2=O)CCN(C)C4)cc1`, the max response was -9.49%. For `O=[N+]([O-])c1ccc(N/N=C/c2ccccc2)cc1`, the max response was 34.7% (active). In the case of `CC(=O)N1CCCc2cc(S(=O)(=O)N3CCCC(C(=O)N4CCN(c5cccc(Cl)c5)CC4)C3)ccc21` (stereo not drawn), the max response is reported as 8.4%. For `COc1cc(/C=N/O)cc(Br)c1OS(=O)(=O)c1ccc(C)cc1`, the max response was 1.45%. Work on `O=C(C1=C(O)C(=O)N(c2ncccn2)C1c1cccs1)c1ccco1` (stereo not drawn) yielded a max response of 0.951%. For `CCc1nc2ccccc2c(C(=O)OC2CCCCC2=O)c1C` (stereo not drawn), the max response was 8.91%. With `CCc1ccc(NC(=O)N2CCc3ccccc3C2)cc1` the max response was 49.7% (active). In the case of `CCCc1cc(=O)[nH]c(SCC(=O)N2C(C)CCCC2C)n1` (stereo not drawn), the max response is reported as -2.36%. For `O=C(CCC(=O)N/N=C/c1ccc(Br)o1)N/N=C/c1ccc(Br)o1`, the max response was -1.8%. `COc1ccc(CNc2nc3c(c(=O)[nH]c(=O)n3C)n2Cc2ccccc2)cc1` gave a max response of 1.15%. In the case of `C#C[C@]1(O)CC[C@H]2[C@@H]3CCC4=CC(=O)CC[C@@H]4[C@H]3CC[C@@]21CC`, the max response is reported as -12.5% and -2.99% and -5.94%. With `Cc1ccc(-c2csc(NC(=O)c3cccs3)n2)cc1` the max response was 60.5% (active). For `Oc1cccc2ccc(/C=C/c3ccc(Br)s3)nc12`, the max response was 56.7% (active). `Cc1[nH]c(C)c(S(=O)(=O)N2CCC(C)CC2)c1C(=O)N1CCCC1` showed a max response of -1.96%. In the case of `O=C(Cc1ccccc1)Nc1cccc(NC(=O)c2ccccc2)c1`, the max response is reported as -0.775%. `CCCS(=O)(=O)N1CCC(CCOc2ccccc2)(C(=O)OCC)CC1` gave a max response of -1.66%. In the case of `Cc1cccc(NC(=O)C2CCCN(C(=O)NCc3ccccc3)C2)c1C` (stereo not drawn), the max response is reported as 1.32%. `CC(C)[C@H](NC(=O)N1CC(=O)Nc2ccccc21)C(=O)N[C@@H](Cc1c[nH]c2ccccc12)C(=O)O` showed a max response of -2.21%. Compound `COc1ccc(COC(=O)c2ccc(Cl)c(S(=O)(=O)N3CCOCC3)c2)cc1F` has a max response of 6.51%. `O=C(O)CSc1nnc(-c2ccc3c(c2)OCO3)n1-c1ccccc1` gave a max response of 12.9%. Compound `CCCCc1ccc(NC(=S)NCCCN2CCOCC2)cc1` has a max response of 12%. `CC(C)(CNC(=O)Cc1ccc(Cl)cc1Cl)N1CCOCC1` showed a max response of -3.1%. Work on `CNC(=O)[C@]1(C(F)(F)F)C[C@H](CCc2ccccc2)CCCO1` yielded a max response of 3.47%. With `CC(=O)/C(=N\Nc1ccc(Cl)cc1Cl)Sc1cccc2cccnc12` the max response was 19.1% (active). Work on `COc1ccc(C2Nc3ccccc3C(=O)N2Cc2ccccc2)cc1Cn1nnc2ccccc21` (stereo not drawn) yielded a max response of -1.8%. With `CN(Cc1cnccn1)C(=O)c1cc(COc2cccc(C(F)(F)F)c2)on1` the max response was 37.1% (active). Work on `CC1(C)NC(=O)N(CCCCSc2ccc(Cl)cc2)C1=O` yielded a max response of 6.3%. `Cc1ccc(C(=O)Oc2ccc(C(=S)N3CCOCC3)cc2)cc1` showed a max response of -3.19%. For `Nc1nc(-c2sc3nc4c(cc3c2N)CCCC4)nc(N2CCOCC2)n1`, the max response was 17.7% (active). Work on `Cc1cc(O)cc(O)c1C(=O)Cc1cnn(-c2ccccc2)c1` yielded a max response of 14%. Work on `O=C(CCC1CCCC1)N=C1SC2CS(=O)(=O)CC2N1Cc1ccccc1` (stereo not drawn) yielded a max response of 0.661%. `Cn1c(=O)c(=O)n(C)c2cc(S(=O)(=O)CCC(=O)N3CCCCC3)ccc21` showed a max response of -2.58%. Compound `CN(C)CCCN(C(=O)c1ccc(S(=O)(=O)N2CCCc3ccccc32)cc1)c1nc2ccc(F)cc2s1` has a max response of 0.524%. For `O=C1c2ccccc2C(=O)N1CCC(O)C[N+](=O)[O-]` (stereo not drawn), the max response was -2.75%. Work on `CC(C)CNC(=O)COC(=O)/C=C/c1ccco1` yielded a max response of -2.86%. Compound `O=C(NNC1CC(=O)N(c2cccc(Cl)c2)C1=O)c1cccnc1` (stereo not drawn) has a max response of 0.896%. Work on `Cc1cc(C)cc(C(=O)NC(=S)Nc2ccc3[nH]c(=O)[nH]c3c2)c1` yielded a max response of -3.08%. Work on `Cc1cc(Oc2ccccc2)nc(N2CCOCC2)n1` yielded a max response of 11.6%. In the case of `CS(=O)(=O)N(C(=O)NC(=O)NC1CCS(=O)(=O)C1)C1CCCCC1` (stereo not drawn), the max response is reported as -1.14%. With `COc1ccc(C2CC(c3cccs3)=NN2c2nc(C)c(C(C)=O)s2)cc1OC` (stereo not drawn) the max response was 14%. Compound `NC(=O)CSc1nnc(NC(=O)c2ccc(Br)o2)s1` has a max response of 27.9%. `Cc1nonc1NC(=O)c1ccccc1Br` showed a max response of 6.09%. `Cc1cc(NC(=O)c2cccc(N3C(=O)CCC3=O)c2)no1` showed a max response of -2.26%. `CN1/C(=C\C(=O)c2oc3ccccc3c2N)C(C)(C)c2ccccc21` showed a max response of 5.01%. Work on `O=S(=O)(NCCc1ccc(Cl)cc1)c1cccs1` yielded a max response of 7.85%. For `CCCOc1ccc(-c2c(C(=O)N/N=C/c3ccco3)nnn2-c2nonc2N)cc1`, the max response was -0.593%. `Cc1cccc(-n2c(O)c(/C=N/N3CCOCC3)c(=O)[nH]c2=S)c1` gave a max response of -8.26%. In the case of `O=C(Nc1ccccc1N1CCOCC1)c1ccc(OCc2cscn2)cc1`, the max response is reported as -3.59%. Compound `CN(C)C(=O)c1ccc(NC(=O)c2ccccc2-c2ccccc2)cc1` has a max response of -3.02%. With `CCCn1c(=N)n(CC(=O)c2ccc(Cl)c(Cl)c2)c2ccccc21` the max response was -0.499%. For `C/C(=N\NC(=O)c1ccccc1C)c1ccc(N2CCOCC2)cc1`, the max response was 18.1% (active). For `Cc1ccc(NC(=O)CSCC(=O)NC2CCCCC2)cc1`, the max response was 1.06%. For `c1csc(-c2nc(-c3ccncc3)no2)c1`, the max response was 29.3% (active). With `C(=N\Nc1ccc2ccccc2n1)/c1ccc2c(c1)OCO2` the max response was -3.9%. With `COc1ccc2cc(S(=O)(=O)Nc3ccccn3)ccc2c1` the max response was -3.68%. With `CCc1ccc(-c2cc(C)no2)cc1S(=O)(=O)NCCc1ccc(S(N)(=O)=O)cc1` the max response was -3.78%. In the case of `Cc1csc(NC(=O)CN2CCCCCC2)n1`, the max response is reported as 2.46%. In the case of `O=C(CSc1nnnn1C1CCCC1)N1CCCCC1`, the max response is reported as 27% (active). `N#Cc1c(Cl)nc(-c2cccnc2)nc1-c1ccccc1` showed a max response of -2.59%. `O=C(CSc1nc2ccccc2s1)Nc1ccc(C(=O)O)cc1` showed a max response of -4.27%. Compound `CCc1nnc(NC(=O)Cc2cccs2)s1` has a max response of 1.7%. For `CCOc1ccc(OCC(=O)Nc2c3c(nn2C(C)(C)C)CS(=O)(=O)C3)cc1`, the max response was 0.307%. `O=C(COC(=O)c1cccs1)Nc1ccccc1Cl` gave a max response of -1.99%. With `COc1nc(NCc2ccc(Cl)cc2)nc(OC)n1` the max response was 9.12%. With `O=C(N/N=C/c1cccc([N+](=O)[O-])c1)C1CC(=O)N(c2ccc(Br)cc2)C1` (stereo not drawn) the max response was 0.637%. Compound `O=C1[C@@H]2C(c3cccnc3)=NO[C@@H]2C(=O)N1c1ccc(Cl)cc1Cl` has a max response of -1.88%. For `OC(COc1ccc(CN2CCSCC2)cc1)CN1CCCCC1` (stereo not drawn), the max response was 0.684%. `CCN(CC)CCn1cnc2c1c(=O)[nH]c(=O)n2Cc1ccccc1` showed a max response of -9.18%. For `COCCn1c(=NC(=O)c2ccccc2[N+](=O)[O-])sc2cc(S(C)(=O)=O)ccc21`, the max response was 25.9% (active). For `Cc1cccc(NC(=S)NCc2ccc3[nH]c4c(c3c2)CCCC4)c1`, the max response was 9.68%. `COc1ccc(OC)c(-c2csc(NC(=O)C3=NNC(=O)CC3)n2)c1` gave a max response of 9%. In the case of `CCOC(=O)Cn1c(=O)n(Cc2ccc(OC)cc2)c(=O)c2cccnc21`, the max response is reported as -5.57%. For `O=C(OCc1ccc(-c2ccccc2)cc1)c1cccc(O)c1`, the max response was 57.7% (active). With `COCCCNc1nc2c(-c3cccc(C(F)(F)F)c3)nnn2c2ccccc12` the max response was -2.05%. `CCNc1nc(Oc2ccc(C(=O)OC)cc2)nc(N2CCOCC2)n1` showed a max response of -3.34%. `Cc1nc(N)nc(SCc2ccc([N+](=O)[O-])cc2)c1N` gave a max response of -1.9%. In the case of `Cc1cccc(CSc2nc3c(c(=O)n2C)SCC3)c1`, the max response is reported as 8.73%.
